# In all, about 310,000 compounds went through this assay and about 14,000 (4.5%) showed an effect of 50% or more. The effect is printed as a negative number. The entries come from a sample that favours strong results as a whole.
# Target: human ether-à-go-go-related gene (hERG) potassium channel (human, UniProt Q12809)
# Experiment: primary screen, population patch clamp on CHO cells stably expressing hERG; higher = less effect of the substance
# 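Further: peak tail current of the secondary pulse compared with the same well before compound.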
# human ether-à-go-go-related gene (hERG) potassium channel, sequence (Q12809 whole entry, looked up): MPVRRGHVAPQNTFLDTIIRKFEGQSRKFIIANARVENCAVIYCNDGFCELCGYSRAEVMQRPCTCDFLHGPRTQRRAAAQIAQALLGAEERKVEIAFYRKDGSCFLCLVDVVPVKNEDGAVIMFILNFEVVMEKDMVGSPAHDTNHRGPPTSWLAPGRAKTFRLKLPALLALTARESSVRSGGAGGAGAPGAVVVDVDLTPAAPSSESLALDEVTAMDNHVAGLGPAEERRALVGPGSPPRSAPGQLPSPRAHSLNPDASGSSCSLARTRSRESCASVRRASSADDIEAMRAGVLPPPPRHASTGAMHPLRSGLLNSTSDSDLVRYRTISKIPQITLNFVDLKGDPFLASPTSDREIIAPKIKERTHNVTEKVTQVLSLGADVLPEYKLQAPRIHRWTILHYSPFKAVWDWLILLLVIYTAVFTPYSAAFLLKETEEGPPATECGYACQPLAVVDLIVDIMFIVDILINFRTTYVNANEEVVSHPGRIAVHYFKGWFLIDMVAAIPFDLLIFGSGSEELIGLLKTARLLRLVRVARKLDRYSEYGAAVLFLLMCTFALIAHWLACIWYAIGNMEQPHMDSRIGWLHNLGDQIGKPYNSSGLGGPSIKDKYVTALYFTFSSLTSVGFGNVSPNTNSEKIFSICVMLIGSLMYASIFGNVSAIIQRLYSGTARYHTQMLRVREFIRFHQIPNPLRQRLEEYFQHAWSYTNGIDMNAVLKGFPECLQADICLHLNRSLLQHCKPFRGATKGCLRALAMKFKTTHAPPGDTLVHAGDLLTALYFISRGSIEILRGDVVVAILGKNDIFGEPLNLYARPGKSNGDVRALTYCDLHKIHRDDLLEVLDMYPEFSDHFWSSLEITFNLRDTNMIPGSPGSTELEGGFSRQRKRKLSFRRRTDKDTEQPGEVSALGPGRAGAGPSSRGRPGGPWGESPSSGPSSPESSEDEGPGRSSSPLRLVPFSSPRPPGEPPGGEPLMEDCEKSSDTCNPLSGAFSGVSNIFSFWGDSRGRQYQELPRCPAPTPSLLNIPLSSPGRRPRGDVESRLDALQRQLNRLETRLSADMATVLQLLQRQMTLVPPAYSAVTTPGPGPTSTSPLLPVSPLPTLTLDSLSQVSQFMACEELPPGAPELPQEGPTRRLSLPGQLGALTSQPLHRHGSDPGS
row,SMILES,"hERG current change (%, negative = inhibition) at 10uM"
1,COc1cc(/C=C(\C#N)c2ccccn2)ccc1OCC(=O)Nc1cccc(C(F)(F)F)c1.Cl,0.582%
2,CC(=O)N1CCN(c2nc3ccc([N+](=O)[O-])cc3s2)CC1,-46.6%
3,O=C1c2ccc([N+](=O)[O-])cc2C(=O)N1c1ccc([N+](=O)[O-])cn1,14.5%
4,COc1ccc(N(CC(=O)NCCSCc2ccco2)S(=O)(=O)c2ccc(C)cc2)cc1,-17.9%
5,O=C(NC1CCN(C(=S)Nc2ccc(F)cc2)CC1)c1ccco1,-39%
6,CC(=O)c1ccc(OCC(O)CNCc2ccc3c(c2)OCO3)cc1 (stereo not drawn),-26.1%
7,Oc1c(Br)cc(Br)cc1C=Nc1ccc2c(c1)OCCO2,14.9%
8,CC1CCCCN1CCNC(=O)C1CC(=O)N(c2ccc(F)c(Cl)c2)C1 (stereo not drawn),-56.9%
9,O=C(CN(C1CCCCC1)S(=O)(=O)c1ccc(Cl)cc1)N1CCOCC1,-59.5%
10,O=C(CCc1ccccc1)Nc1ccc(S(=O)(=O)N2CCOCC2)cc1,-28.1%
11,COc1ccc(Cn2c(=O)n(Cc3ccco3)c(=N)c3c4c(sc32)COC(C)(C)C4)cc1,-15.9%
12,O=C(CSc1nnc(-c2cccnc2)n1Cc1ccco1)N1c2ccccc2Sc2ccccc21,-33.7%
13,COc1ccc(Cl)cc1NS(=O)(=O)c1cccc(C(=O)NCC(c2ccco2)N(C)C)c1 (stereo not drawn),-2.01%
14,COc1cc(/C=C(/C#N)c2nc3ccccc3[nH]2)ccc1OC(=O)c1ccco1,-6.24%
15,O=C(COC(=O)c1ccccn1)Nc1ccc2c(c1)OCO2,-65.5%
16,Cc1cccc(-c2ccc(NC(=O)C3CCN(CC4CC4)CC3)cc2)c1,-70.9%
17,O=C(O)C(=O)O.c1ccc(-c2ccccc2OCCN2CCCCC2)cc1,-45.9%
18,Cc1cccc(N2CCN(CC(=O)Nc3nccs3)CC2)c1C,-45.3%
19,COc1ccc(C(=O)NC(C)CCc2ccccc2)c(OC)c1 (stereo not drawn),-26.3%
20,O=C(CC(CC(=O)c1ccccc1)c1ccccc1)c1ccccc1,0.181%
21,CC1CCCN(C(=O)CCS(=O)(=O)c2ccc3c(c2)n(C)c(=O)c(=O)n3C)C1 (stereo not drawn),1.25%
22,Cc1cccc(C(=O)NCC(c2ccc(F)cc2)N2CCOCC2)c1 (stereo not drawn),-2.49%
23,Cc1ccc2nc3nc(NCC4CCCO4)c(C(=O)NC4CCCCC4)cc3c(=O)n2c1 (stereo not drawn),-78.1%

row,SMILES,"hERG current change (%, negative = inhibition) at 10uM"
1,CC(C)c1ccc(N2C(=NC(=O)C3CCCO3)SC3CS(=O)(=O)CC32)cc1 (stereo not drawn),-9.87%
2,c1cnc(NCCNc2ncccn2)nc1,9.05%
3,Cc1nnc(N2CCC(C(=O)N3CCCCC3)CC2)c2nn(-c3ccc(Cl)cc3)c(C)c12,-73.9%
4,Cc1cc(=O)oc2cc(NC(=O)c3ccccc3Cl)ccc12,28%
5,Cc1ccccc1S(=O)(=O)Cc1ccc(C(=O)NC2CCCCC2)o1,-1.84%
6,O=C(NCC(=O)N1CCN(c2ncc(C(F)(F)F)cc2Cl)CC1)c1ccc(Br)o1,-50.6%
7,COc1ccc(-c2nn(C)c(=O)c3ccccc23)cc1NC(=O)Cn1nc(-c2ccccc2)c2ccccc2c1=O,5.06%
8,N/C(=N\O)c1ccc([N+](=O)[O-])s1,11%
9,O=C(CC1(O)C(=O)Nc2ccccc21)c1ccc(-n2cccc2)cc1 (stereo not drawn),2.85%
10,O=S(=O)(c1ccccc1F)N1CCN(Cc2cc3c(cc2O)OCO3)CC1,-11.8%
11,O=C(CSc1nnc(SCc2ccc(Cl)cc2)s1)c1ccc2c(c1)OCO2,9.81%
12,COc1ccc([C@@H]2Sc3cc(OC)ccc3N(CCN(C(C)C)C(C)C)C(=O)[C@H]2OC(C)=O)cc1.Cl,-75%
13,COc1ccc(NC(=O)NC2CCCc3ccccc32)c(OC)c1 (stereo not drawn),13.3%
14,COc1ccc(-c2c[n+](CC(=O)c3ccccc3)c3n2CCCCC3)cc1.[Br-],11.7%
15,CC(C)(C)NC(=O)NC(=O)CSc1nnc2ccccn12,-2.98%
16,O=C(CNS(=O)(=O)c1ccccc1)NCC(=O)OCc1ccc(Br)cc1,-6.92%
17,O=C(c1ccc(Cl)c(S(=O)(=O)N2CCCC2)c1)N1CCN(c2ncccn2)CC1,-4.2%
18,COc1ccc(OCC(O)Cn2c(=N)n(Cc3ccccc3)c3ccccc32)cc1.Cl (stereo not drawn),-73.5%
19,COc1ccc(OC)c(N(CC(=O)Nc2ccccc2)S(=O)(=O)c2ccccc2)c1,6.01%
20,Cc1ccc(Nc2nc(-c3c(C)nc4ncccn34)cs2)cc1,-10.4%
21,O=C(/C=C/Nc1ccc(F)c(Cl)c1)c1ccco1,-0.57%
22,CC(=O)Nc1ccc(OCC(O)CN2CCN(c3ccc(F)cc3)CC2)cc1 (stereo not drawn),-23.4%
23,O=C(NCCCN1CCN(c2ccc(F)cc2)CC1)c1cccc(N2CCCC2=O)c1,-48.5%

row,SMILES,"hERG current change (%, negative = inhibition) at 10uM"
1,Cc1cc(N2CCN(c3ccccc3)CC2)nc(NCc2ccccc2)n1,4.25%
2,Cc1ccccc1OCC(=O)NC(=S)Nc1ccc(N2CCOCC2)c(Cl)c1,15.3%
3,COc1ccccc1CC(=O)N1CCOCC1,21%
4,COc1ccc(NC(=O)C2(c3ccc(NC(=O)c4ccc(OC)cc4)cc3)CCCC2)cc1,-9.88%
5,CCN1CCN(c2ccc(NC(=O)c3cc(S(=O)(=O)N4CCCC4)ccc3Cl)cc2)CC1,-27.7%
6,CC12CN3CN(C1)CC(c1ccccc1)(C3)C2=O,12.7%
7,c1cncc(-c2nc(NCc3ccco3)c3ccccc3n2)c1,-5.1%
8,CC(C)(C)NCC(O)CON=C1c2ccccc2-c2ccccc21 (stereo not drawn),-28.5%
9,O=C(CN1CCOCC1)Nc1ccc(Cl)cc1,-1.12%
10,CC(C)Cc1nc(SCC(=O)NCC2CCCO2)c2c(=O)n(C)c(=O)n(C)c2n1 (stereo not drawn),-0.141%
11,Cc1ccc(NC(=S)N2CCCC2)cc1Cl,11.5%
12,Cl.OC(COc1cccc2ccccc12)CN1CCN(c2ccccn2)CC1 (stereo not drawn),-49.2%
13,CN(Cc1nc(-c2cccs2)no1)CC1COCCO1 (stereo not drawn),1.17%
14,Cc1ccc(S(=O)(=O)NC(CC(=O)NCc2ccco2)c2ccco2)cc1 (stereo not drawn),-0.749%
15,O=C(Cc1sc(-c2ccccc2Cl)nc1-c1ccccc1)Nc1ccccc1,11.3%
16,Br.O=C(CN1C2=NCCN2c2ccccc21)c1cccs1,-31.3%
17,Cc1c(/C=N/n2cnnc2)c2ccccc2n1C,1.25%
18,CCOC(=O)c1nnn2c1nc(N1CCOCC1)c1ccccc12,-20.4%
19,CC(=O)c1c(C)[nH]c(C(=O)COC(=O)COc2ccccc2F)c1C,-3.3%
20,CC1C(=O)N(Cc2ccccc2F)c2ccccc2N1C(=O)c1c(F)cccc1F (stereo not drawn),-6.04%
21,COc1ccc(/C=C/CN2CCC(CO)(Cc3ccccc3Cl)CC2)cc1,-79.6%
22,Cc1ccc2c(c1)NCC(C(=O)NC1CCC(C)CC1)O2 (stereo not drawn),6.16%
23,Cc1cc(C)cc(-c2nnc(SCc3ccc(C(=O)O)cc3)o2)c1,-74%

row,SMILES,"hERG current change (%, negative = inhibition) at 10uM"
1,COc1ccc(-c2csc(Nc3cccc(C)n3)n2)cc1C,5.87%
2,Cc1cc(NCCO)c2ccccc2n1.Cl,6.81%
3,OCCNC(=S)Nc1ccc2c(c1)OCCO2,9.32%
4,O=C(CCN1C(=O)C2C3CCC(C3)C2C1=O)OCC(=O)c1ccccc1 (stereo not drawn),9.98%
5,CCOc1ccc(S(=O)(=O)/N=C(\N)c2ccccc2)cc1,-7.03%
6,S=C(Nc1ccc(Cl)cc1)NC1CC2CCC(C1)N2Cc1ccccc1 (stereo not drawn),-66.1%
7,CN1CCN(Cc2cc(=O)oc3cc4c(cc23)CCC4)CC1,-8.2%
8,CCn1c(SCC(=O)Nc2nccs2)nnc1-c1ccco1,-10.7%
9,Cn1c(SCC(=O)O)nnc1-c1ccc(NC(=O)c2ccc(Cl)c(Cl)c2)cc1,7%
10,O=c1cc(C(F)(F)F)nc(SCc2cccc3ccccc23)[nH]1,24%
11,Cc1nn(CCC(=O)O)c(C)c1C,5.72%
12,Cc1c(CCO)c(=O)[nH]n1C(=O)c1c(F)cccc1F,-1.76%
13,COc1cc2c(cc1OC)C(C(=O)NCc1cccnc1)C(c1cccnc1)N(C)C2=O (stereo not drawn),9.05%
14,Cc1ccc(C(C2=C(O)CC(C)(C)CC2=O)C2C(=O)CC(C)(C)CC2=O)s1 (stereo not drawn),14.9%
15,COC(C(=O)N/N=C(\C)c1ccc(C(C)(C)C)cc1)c1ccccc1 (stereo not drawn),13.1%
16,CC(=O)N1CCN(CCN=CC2=C(O)CC(c3ccc(Cl)cc3)CC2=O)CC1 (stereo not drawn),-15.7%
17,CCc1ccccc1NC(=O)CSc1nc2ccccc2nc1N1CCOCC1,-15.1%
18,Cc1csc(NC(=O)CSc2nnc(-c3ccoc3C)n2CCc2ccccc2)n1,-59.7%
19,COc1ccc2c(c1)CC/C(=C/c1ccco1)C2=O,10.7%
20,C(=C\c1ccccc1)/CN1CCN(c2ncnc3c2oc2ccccc23)CC1,-53.7%
21,Cc1ccc2c(c1)C1CN(C)CCC1N2C(=S)Nc1ccc(OC(F)F)cc1 (stereo not drawn),-55.1%

# Source: PMC4336329 (PLoS ONE, 2015)
